Out of some 400,000 compounds screened, about 13,000 (3.2%) were called active. Another 18% or so got no clear call; they are omitted. The sample holds actives, similar compounds and a random draw of the others, so the mix is not that of the screen. Unmarked numbers belong to inactive results. Calls follow the shape of the dose curve; as a rule, active = well fitted cell-killing curve with a large enough effect; inconclusive = small, poorly fitted or top-dose-only effect, or effect the other way; inactive = flat fitted curve, though single readings scatter.
% is scaled to controls: 0 for no effect and ±100 for the full control effect; potency is read from the fitted curve at half-maximal effect.

The assay can be described thus: qHTS assay for MDR1-selective chemotherapeutics: Primary screen using the drug-selected MDR subline cells KB-V1. Also: nearly all actives have a fitted effect of over 60% in size. The settings on record: KB-V1 MDR cells viability, CellTiter-Glo, 72 h; series mostly up to 46.1 µM; activity change, negative = cytotoxicity: at the top concentration. The gist of the method:
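Cytotoxicity toward P-gp-expressing KB-V1 cells was determined as loss of CellTiter-Glo luminescence after 72 h at 37 degrees C. Compounds were tested in quantitative HTS format across a concentration range, with curves fitted to normalized data.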
(In qHTS, concentration-response curves come from the screen itself.)
Take `Nc1ccc(Cc2ccc(N)c(Cl)c2)cc1Cl`: the “activity change, negative = cytotoxicity” value is -0.293%.
Turning to `Oc1cc2c(cc1CN1CCN(c3ccccc3)CC1)OCO2`, the “activity change, negative = cytotoxicity” value was 6.2%.
For the compound `Cc1ccc(Cn2nnnc2CN2CCC(n3nnc4ccccc43)CC2)cc1`, the Potency was 5.8 µM (active).
For the compound `COc1cc(C(=O)N2Cc3ccc(Br)cc3-n3nncc3C2)cc(OC)c1OC`, the “activity change, negative = cytotoxicity” value was -27.6%.
For the compound `CC(=O)OC1C2(CC3N4C(=O)C5(CO)SSC4(CC31O)C(=O)N5C)OC(C)C(C)(C)C2=O` (centres undefined), the Potency was 2.31 µM (active).
As for `Cc1cccc(OP(=O)(Oc2cccc(C)c2)OC(c2ccccc2)C(F)(F)F)c1` (centres undefined), the “activity change, negative = cytotoxicity” value is -8.19%.
Take `S=C(NCCc1ccccc1)N1Cc2cc(N3CCOCC3)ccc2-n2nncc2C1`: the “activity change, negative = cytotoxicity” value was -17%.
Still for that read-out and setting: with `CC(Cc1ccccc1)NC=O` (centres undefined) the figure was 15.5%.
On the same count and under the same terms, the same measure for `C=C(C)C1(CCCC)C(=O)NC(=S)NC1=O`: 2.18%.
Still for that read-out and setting: the same measure for `C[N+]12CN3CN(CN(C3)C1)C2`: 1.35%; for `CCOC(=O)CNC(=O)N1Cc2cc(N3CCCCC3)ccc2-n2nncc2C1`: 1.87%.
`Cc1ccc(C(C)C)c(OCC(=O)N2CCN(CC(=O)N3CCOCC3)CC2)c1`: the “activity change, negative = cytotoxicity” value was 25.3%.
The same measure, in the same setting: the same measure for `c1cc2c(cc1C1OCC3C(c4ccc5c(c4)OCO5)OCC13)OCO2` (centres undefined): 0%.
Turning to `CC(Cc1ccccc1)NCCC(c1ccccc1)c1ccccc1` (centres undefined), the Potency is 14.6 µM (active).
As to `COC(=O)N1C(c2ccccc2)C1c1ccccc1` (centres undefined), the “activity change, negative = cytotoxicity” value is 9.07%.
`O=c1c2ccccc2nc(CBr)n1-c1ccc(Cl)cc1`: the “activity change, negative = cytotoxicity” value is -12%.
On the same count and under the same terms, with `CSCCC(c1nnnn1C(C)(C)C)N1CCC(n2c(=O)[nH]c3ccccc32)CC1` (centres undefined) the figure was -15.9%; with `O=C(CCC(=O)N1C[C@H]2C[C@@H](C1)c1cccc(=O)n1C2)NCc1ccccc1C(F)(F)F`, -0.253%.
As for `C/C(=N/O)c1ccc2ccc3ccccc3c2c1`, the Potency is 3.26 µM (active).
Regarding `CCCCn1c(O)c(C(CC)=NCc2ccco2)c(=O)[nH]c1=O`, the Potency was 20.6 µM (active).
Turning to `CCCOC(=O)C1C2c3ccccc3C(c3ccccc32)C1C(=O)O` (centres undefined), the “activity change, negative = cytotoxicity” value is 5.49%.
Turning to `CC(C)(C)c1ccc(CN2C(=O)CN=C(c3ccccc3)c3ccccc32)cc1`, the Potency was 16.4 µM (active).
As to `C[C@]12CCCCC1=CC(=O)C1C2CC[C@@]2(C)C1C[C@@H](F)[C@@H]2O` (some centres undefined), the “activity change, negative = cytotoxicity” value is -14.1%.
For the compound `CN1CCN(C(=S)SCC(=O)Nc2ccc(Cl)cc2C(=O)c2ccccc2)CC1`, the Potency was 5.17 µM (active).
As to `COc1ccc(C2C=C(C)Oc3c2c(=O)oc2ccccc32)cc1OC` (centres undefined), the “activity change, negative = cytotoxicity” value is -20.1%.
As for `O=C(Nc1ccc(Cl)cc1C(=O)c1ccccc1)c1cc(Cl)cc(Cl)c1`, the “activity change, negative = cytotoxicity” value is 0%.
With `O=C(c1cc2nc(-c3ccccc3)cc(-c3ccccc3)n2n1)N1CCC2(CC1)OCCO2`, the Potency was 25.9 µM (active).
Take `CCC(=NCc1ccco1)c1c(O)n(Cc2ccccc2)c(=O)[nH]c1=O`: the Potency is 3.66 µM (active).
With `c1ccc(C(CN2CCCCC2)c2ccccc2)cc1`, the “activity change, negative = cytotoxicity” value is 3.49%.
For the compound `COc1cccc(C(=O)N2C[C@H]3C[C@@H](C2)c2cccc(=O)n2C3)c1`, the “activity change, negative = cytotoxicity” value was 14.6%.
As for `Cc1cc(C(=O)OCC(=O)Nc2c(F)cccc2F)c(C)n1C1CC1`, the “activity change, negative = cytotoxicity” value is 13.9%.
Consider `CC1CCCN1CCC(C(N)=O)(c1ccccc1)c1ccccc1` (centres undefined), for which the “activity change, negative = cytotoxicity” value is -4.22%.
Regarding `COc1ccc(-n2nnnc2C(c2cccc3ccccc23)N2CCC(n3c(=O)[nH]c4ccccc43)CC2)cc1` (centres undefined), the “activity change, negative = cytotoxicity” value was -22.8%.
As for `O=c1c2ccccc2[nH]c(=S)n1-c1cccc(Cl)c1`, the “activity change, negative = cytotoxicity” value is -10.3%.
Regarding `Cn1cc(C(=O)OCC(=O)N2CCCC2)c2ccccc21`, the Potency is 23.1 µM (active).
As to `O=C1NC(=O)C(CCOc2ccccc2)(CCc2ccccc2)C(=O)N1`, the “activity change, negative = cytotoxicity” value was -5.14%.
For the compound `C/C(CCc1c[nH]c2ccccc12)=N\O`, the “activity change, negative = cytotoxicity” value is 2.16%.
With `C[C@]12CCC3C(CC[C@H]4[C@H](O)[C@H](O)CC[C@]34C)C1CC[C@@H]2O` (some centres undefined), the “activity change, negative = cytotoxicity” value was 1.98%.
As for `CC=C(C)C(=O)OC1CCN2CC=C(COC(=O)C(O)(C(C)OC)C(C)(C)O)C12` (centres undefined), the “activity change, negative = cytotoxicity” value is -1.56%.
Consider `O=P(OC1=CCCCC1)(c1ccccc1)c1ccccc1`, for which the “activity change, negative = cytotoxicity” value was 0.378%.
On to `CCC(=NCCCO)c1c(O)n(-c2ccc(OC)cc2)c(=O)[nH]c1=O`, for which the “activity change, negative = cytotoxicity” value was -9.87%.
Take `CCOC(=O)C1(c2ccccc2)CCN(CC(O)c2ccc(NC(C)=O)cc2)CC1` (centres undefined): the “activity change, negative = cytotoxicity” value is -4.21%.
Take `CC(c1ccccc1)(c1ccccc1)c1ccncc1`: the “activity change, negative = cytotoxicity” value is -22.6%.
As for `CN(C)CCCN=Cc1c(O)n(Cc2ccco2)c(=O)[nH]c1=O`, the “activity change, negative = cytotoxicity” value was -0.606%.
With `CC(=NCC1CCCO1)c1c(O)n(-c2ccccc2)c(=O)[nH]c1=O` (centres undefined), the “activity change, negative = cytotoxicity” value is 20.8%.
For the compound `CC(CC(C#N)(c1ccccc1)c1ccccc1)N1CCCCC1` (centres undefined), the “activity change, negative = cytotoxicity” value was -5.22%.
Still for that read-out and setting: with `CC/C(=N\NC(=O)c1ccccc1O)c1c(O)n(Cc2ccccc2)c(=O)[nH]c1=O` the figure was 0.222%.
As to `Cc1ncoc1C(=O)NCC1=C(c2cccc3ccccc23)C[C@@H]2CC[C@H]1N2Cc1ccco1`, the “activity change, negative = cytotoxicity” value is 0.247%.
Take `Cn1c(O)c(C(=Nc2ccc(F)cc2)c2ccccc2)c(=O)n(C)c1=O`: the “activity change, negative = cytotoxicity” value was -17.9%.
Take `CC1C2Cn3c(nc4ccccc43)C1N(C)O2` (centres undefined): the “activity change, negative = cytotoxicity” value is 10.3%.
Regarding `CC1CNCCN1c1ccc(Cl)cc1` (centres undefined), the “activity change, negative = cytotoxicity” value is -17.4%.
Same read-out and setting: with `CC(=O)NC(=O)NC(C)Cc1ccccc1` (centres undefined) the figure was 13.9%; with `CCCCC(=O)N/N=C/c1c(O)n(CCC2=CCCCC2)c(=O)[nH]c1=O`, 9.8%.
As to `O=c1[nH]c2ccccc2n1C1CCN(C(c2ccccc2)c2nnnn2Cc2ccccc2)CC1` (centres undefined), the Potency was 18.4 µM (active).
Turning to `O=C(NC1CCCCC1)N1Cc2cc(N3CCCCC3)ccc2-n2nncc2C1`, the “activity change, negative = cytotoxicity” value was 7%.
Regarding `CCN1C(=O)NC(=O)C2(CCCC2)C1=O`, the “activity change, negative = cytotoxicity” value is -10.5%.
`C[C@]12CCC3C(CC[C@H]4[C@H](O)[C@H](O)CC[C@]34C)C1CCC2=O` (some centres undefined): the “activity change, negative = cytotoxicity” value is 12%.
Turning to `Cc1ccc(OC(=O)N(C)C[C@@H]2OCc3cnnn3CCCC(=O)N([C@H](C)CO)C[C@@H]2C)cc1`, the “activity change, negative = cytotoxicity” value is 5.62%.
Turning to `CCC(C)(O)C(=O)OC1C(=O)OC2CC3C(C)=CC(=O)C(O)C3(C)C3C4(O)OCC23C1C(C)C4O` (centres undefined), the Potency is 11.6 µM (active).
Consider `O=C1NC(=O)C(Cc2ccccc2)C(=O)N1`, for which the “activity change, negative = cytotoxicity” value was -4.35%.
For `Cc1cc(C)c2c(c1)NP(=S)(c1ccccc1)N2` (centres undefined), the “activity change, negative = cytotoxicity” value was -13.5%.
On the same count and under the same terms, the same measure for `COc1ccc2c(c1)NP(=S)(c1ccccc1)N2` (centres undefined): 4.13%; for `CC(=O)Nc1ccccc1C(=O)OCC(=O)c1cccc2ccccc12`: 0%.
Consider `CC1CC=CCC12C(=O)NC(=S)NC2=O` (centres undefined), for which the “activity change, negative = cytotoxicity” value was 26.6%.
For the compound `Cc1ccc(-c2cc(C(=O)N3CCC4(CC3)OCCO4)no2)cc1`, the “activity change, negative = cytotoxicity” value is 0%.
Regarding `N[C@@H](Cc1c[nH]c2ccccc12)c1nnc(SCc2c(F)cccc2Cl)o1`, the Potency was 18.4 µM (active).
For the compound `CC12CCC(O)CC1CCC1C2CCC2(C)C(C(=O)CC(O)C(F)(F)F)CCC12` (centres undefined), the Potency is 23.1 µM (active).
Consider `CC1(C)Cc2c(C#N)c(N3CCNCC3)nc(-c3ccco3)c2CS1`, for which the “activity change, negative = cytotoxicity” value was -29.5%.
As for `Fc1ccc(C2N3CCCN23)cc1` (centres undefined), the “activity change, negative = cytotoxicity” value was 11.6%.

These data come from PubChem BioAssay AID1347076 (National Center for Advancing Translational Sciences (NCATS), 2019).
